Holding throughout (assay): NCI-60 one-dose screen, 48 h (100 = growth as untreated, 0 = no growth, -100 = all killed)
Conditions in all cases: 10 µM unless noted

Test [1] concerns T-47D breast.
Test [2] concerns BT-549 breast.
Test [3] deals with MDA-MB-435 melanoma.
Test [4] concerns SW-620 colon.
Test [5] has as its system MCF7 breast.
Test [6] relates to HCT-116 colon.
Test [7] has as its system KM12 colon.
The subject of test [8] is HCC-2998 colon.

Compounds without any hit were thinned out: in the full panel of roughly 83,000, 20% have a hit.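 Note: values are percent growth. 100 is the growth of untreated cells, values between 100 and 0 indicate rising inhibition; between -100 and 0 indicates cell death.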 Values without a mark were called inactive. The source made the active and inactive calls. Rule for the calls: active = growth percent below 10; inactive = the rest.

Regarding `CN1CCN(Cc2ccc(NC(=O)c3cncc(C#Cc4cnc(N)c5ncccc45)c3)cc2C(F)(F)F)CC1`, the growth was 35.9% in test [1]; 34.1% in test [2]; -64.7% (active) in test [3]; -16.9% (active) in test [4]; -74.2% (active) in test [5]; -63.8% (active) in test [6]. In test [7], the growth was 5.04% (active).

Regarding `Cn1cc(-c2nn3cc(-c4cccs4)nc3s2)c2cc(F)ccc21`, the growth was 45% in test [1]; 43.1% in test [2]; -43.4% (active) in test [3]; 12.4% in test [4]; 21.4% in test [5]; 14.2% in test [6]. In addition, the growth in test [7] is 22.2%.

Take `CCOC(=O)C#Cc1c(C(=O)OCC)nnn1Cc1ccc(C(F)(F)F)cc1`: the growth in test [1] is 31.8%; in test [2] it was 63.1%; in test [3], 63.8%; in test [4], -23.9% (active); in test [5], 1.53% (active); in test [6], 31.1%. Further, the growth in test [7] is 89.4%.

Take `COc1ccc(C(=O)Cn2c(C(=O)c3ccc(OC)cc3)nc3ccccc32)cc1`: the growth in test [1] is 29.9%; in test [2] it was 31%; in test [3], -50% (active); in test [4], 9.77% (active); in test [5], 16%; in test [6], 12.2%. Further, in test [7], the growth was 24.8%.

With `CC(=O)ON1CCCC(P(=O)(OCCSC(=O)C(C)(C)C)OCCSC(=O)C(C)(C)C)C1=O` (stereo not drawn), the growth is 14.8% in test [1]; 30.9% in test [2]; 48.5% in test [3]; 30.9% in test [4]; 13.9% in test [5]; 10.5% in test [6]. Also, the growth in test [7] was 5.16% (active).

On to `O=C(N=Nc1c(O)[nH]c2ccccc12)Nc1ccc(F)cc1`, for which the growth was 66.2% in test [1]; 89.6% in test [2]; 98.3% in test [3]; 89.4% in test [4]; 71.3% in test [5]; 82% in test [6]. Further, in test [7], the growth is 85.5%.

Take `COc1ccc(CCN2C(=O)/C(=C/c3ccc(C4Oc5ccccc5C5CC(c6ccccc6)=NN54)cc3)SC2=S)cc1` (stereo not drawn): the growth in test [1] is 103%; in test [2] it was 101%; in test [3], 104%; in test [4], 100%; in test [5], 97.3%; in test [6], 104%. Moreover, the growth in test [8] is 104%; in test [7] it was 106%.

For `CN1CCN(CCCOc2cccc3nc(Nc4ccc(F)c(F)c4)ccc23)CC1`, the growth is 19.4% in test [1]; 52.8% in test [2]; -81.5% (active) in test [3]; -90.3% (active) in test [4]; -87.6% (active) in test [5]; -41.2% (active) in test [6]. In test [7], the growth is -77.3% (active).

As to `Nc1nc(N)c2c(n1)NC(c1cccc(Nc3ccnc4cc(C(F)(F)F)ccc34)c1)CC(c1ccccc1)=N2` (stereo not drawn), the growth in test [1] was 83.4%; in test [2], 114%; in test [3], -30.4% (active); in test [4] it was 32.4%; in test [5], 16.9%; in test [6], 21%. In addition, the growth in test [7] was 33.5%.

On to `CCCCNC(=O)c1cc([N+](=O)[O-])cc(C2CCCCC2)c1O`, for which the growth in test [1] is 12%; in test [2] it was 36.5%; in test [3] it was 33.3%; in test [4], 68.6%; in test [5], 39.3%; in test [6], 27.8%. For the same compound, the growth in test [7] is 39.5%.

In the case of `N#Cc1c(-c2ccccc2)nc(SCC(O)CN2CCOCC2)nc1N1CCOCC1` (stereo not drawn), the growth is 26% in test [1]; 29.5% in test [2]; 53% in test [3]; 78.6% in test [4]; 4.99% (active) in test [5]; 57.5% in test [6]. In test [7], the growth is 69.1%.

Turning to `COc1ccc(/C=C/C(c2cc(OC)c(OC)c(OC)c2)n2cncn2)cc1` (stereo not drawn), the growth in test [1] is 30.8%; in test [2] it was 45.5%; in test [3], -9.62% (active); in test [4] it was 26.6%; in test [5], 22.5%; in test [6], 22%. The growth in test [7] was 30.7%.

Turning to `COC(=O)c1c2c(c(C)[n+]([O-])c1C)C(=O)C(NCc1ccc(OC)cc1)=CC2=O`, the growth in test [1] was 3.48% (active); in test [2], 56%; in test [3] it was -67.6% (active); in test [4], 6.71% (active); in test [5], -7.88% (active); in test [6], 3.89% (active). In addition, the growth in test [7] was 14.3%.

With `Clc1ccccc1-c1cnn2cc(-c3ccccc3)cnc12`, the growth in test [1] was 78.9%; in test [2] it was 83.1%; in test [3] it was 44.8%; in test [4], 76.9%; in test [5] it was 75.3%; in test [6], 69%. Also, the growth in test [7] was 63.8%.

Take `CS(=O)(=O)c1nnc(-c2ccccc2)s1`: the growth in test [1] is 44.4%; in test [2] it was 105%; in test [3], 96.5%; in test [4], 84.8%; in test [5], 77.8%; in test [6] it was 45.1%. In addition, the growth in test [7] was 92.7%.

On to `C=C(C)[C@@H]1CC[C@]2(C(N)=O)CC[C@]3(C)[C@H](CC[C@@H]4[C@@]5(C)CC[C@H](OCCC#N)C(C)(C)[C@@H]5CC[C@]43C)[C@@H]12`, for which the growth is 72.3% in test [1]; 89.1% in test [3]; 87% in test [4]; 86.7% in test [5]; 91% in test [6]; 110% in test [8]. Besides, in test [7], the growth was 89.2%.
